KDM4E inh = qHTS Assay for Inhibitors of Human Jumonji Domain Containing 2E (JMJD2E); Lysine-specific demethylase 4E (Homo sapiens), B2RXH2; JMJD2E catalytic domain, FDH-coupled NADH fluorescence (FDH is formaldehyde dehydrogenase); Potency, µM (top dose mostly 57.1 µM), for the others: at the top dose activity change, negative = inhibition, usual class: inhibitors; 230,000 compounds, 1.6% hits; AID 2147, 2009; active = well fitted inhibition curve with a large enough effect, not every such curve was filed as active; inconclusive = small, poorly fitted or top-dose-only effect, or another doubt; inactive = no such curve, though single readings can be large or run the other way;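 also: 0% = wells with enzyme and -100% = buffer wells without enzyme; nearly all actives have a fitted effect of over 50% in size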
APE1 inh-1 = qHTS Assay for Inhibitors of the Human Apurinic/apyrimidinic Endonuclease 1 (APE1). DNA repair nuclease/redox regulator APEX1 (Homo sapiens), P27695. recombinant APE1, TAMRA/BHQ-2 abasic DNA cleavage fluorescence. Potency, µM (top dose mostly 65.8 µM), for the others: at the highest dose activity change, negative = inhibition, most hits filed as inhibitors. 350,000 compounds, 0.35% hits;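 also: plate controls were vehicle for no effect and reference inhibitor for full effect; nearly all actives have a fitted effect of over 55% in size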
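APE1 at 0.75 nM final was preincubated with compound 15 min at room temperature, then 50 nM double-stranded THF abasic-site substrate (5'-TAMRA/3'-BHQ-2) was added. Fluorescence (ex 525/em 598 nm) was read kinetically; third-minus-first read gave activity.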
RECQ1 helicase = qHTS Assay for Inhibitors of RecQ-Like Dna Helicase 1 (RECQ1); ATP-dependent DNA helicase Q1 (Homo sapiens), P46063; Potency, µM (highest dose often 57.3 µM), for the others: at the highest dose activity, negative = inhibition, most hits filed as inhibitors; 240,000 compounds, 0.54% hits; RECQ1 DNA unwinding, red fluorescence kinetic read; AID 2549, 2010;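 also: plate controls were vehicle for no effect and no enzyme for full effect; nearly all actives have a fitted effect of over 30% in size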
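50 nM RECQ1T1 preincubated 15 min with compound in Tris pH 8.0 buffer with MgCl2, DTT, Tween-20 and 2.5 ug/ml poly(dI-dC); started with 200 nM TAMRA/BHQ-2 forked duplex and 2 mM ATP. Unwinding read as fluorescence (525/598 nm), two reads 2 h apart.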
BLM helicase inh = qHTS Assay for Inhibitors of Bloom's syndrome helicase (BLM) | RecQ-like DNA helicase BLM (Homo sapiens), P54132 | recombinant BLM DNA unwinding, fluorescence dequenching | Potency, µM (doses to about 56.1 µM), for the others: at the top dose activity change, negative = inhibition, actives largely listed as inhibitors | 350,000 compounds, 0.2% hits;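 also: plate controls were vehicle for no effect and no enzyme for full effect; nearly all actives have a fitted effect of over 35% in size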
Target sequence (P54132 whole entry, looked up): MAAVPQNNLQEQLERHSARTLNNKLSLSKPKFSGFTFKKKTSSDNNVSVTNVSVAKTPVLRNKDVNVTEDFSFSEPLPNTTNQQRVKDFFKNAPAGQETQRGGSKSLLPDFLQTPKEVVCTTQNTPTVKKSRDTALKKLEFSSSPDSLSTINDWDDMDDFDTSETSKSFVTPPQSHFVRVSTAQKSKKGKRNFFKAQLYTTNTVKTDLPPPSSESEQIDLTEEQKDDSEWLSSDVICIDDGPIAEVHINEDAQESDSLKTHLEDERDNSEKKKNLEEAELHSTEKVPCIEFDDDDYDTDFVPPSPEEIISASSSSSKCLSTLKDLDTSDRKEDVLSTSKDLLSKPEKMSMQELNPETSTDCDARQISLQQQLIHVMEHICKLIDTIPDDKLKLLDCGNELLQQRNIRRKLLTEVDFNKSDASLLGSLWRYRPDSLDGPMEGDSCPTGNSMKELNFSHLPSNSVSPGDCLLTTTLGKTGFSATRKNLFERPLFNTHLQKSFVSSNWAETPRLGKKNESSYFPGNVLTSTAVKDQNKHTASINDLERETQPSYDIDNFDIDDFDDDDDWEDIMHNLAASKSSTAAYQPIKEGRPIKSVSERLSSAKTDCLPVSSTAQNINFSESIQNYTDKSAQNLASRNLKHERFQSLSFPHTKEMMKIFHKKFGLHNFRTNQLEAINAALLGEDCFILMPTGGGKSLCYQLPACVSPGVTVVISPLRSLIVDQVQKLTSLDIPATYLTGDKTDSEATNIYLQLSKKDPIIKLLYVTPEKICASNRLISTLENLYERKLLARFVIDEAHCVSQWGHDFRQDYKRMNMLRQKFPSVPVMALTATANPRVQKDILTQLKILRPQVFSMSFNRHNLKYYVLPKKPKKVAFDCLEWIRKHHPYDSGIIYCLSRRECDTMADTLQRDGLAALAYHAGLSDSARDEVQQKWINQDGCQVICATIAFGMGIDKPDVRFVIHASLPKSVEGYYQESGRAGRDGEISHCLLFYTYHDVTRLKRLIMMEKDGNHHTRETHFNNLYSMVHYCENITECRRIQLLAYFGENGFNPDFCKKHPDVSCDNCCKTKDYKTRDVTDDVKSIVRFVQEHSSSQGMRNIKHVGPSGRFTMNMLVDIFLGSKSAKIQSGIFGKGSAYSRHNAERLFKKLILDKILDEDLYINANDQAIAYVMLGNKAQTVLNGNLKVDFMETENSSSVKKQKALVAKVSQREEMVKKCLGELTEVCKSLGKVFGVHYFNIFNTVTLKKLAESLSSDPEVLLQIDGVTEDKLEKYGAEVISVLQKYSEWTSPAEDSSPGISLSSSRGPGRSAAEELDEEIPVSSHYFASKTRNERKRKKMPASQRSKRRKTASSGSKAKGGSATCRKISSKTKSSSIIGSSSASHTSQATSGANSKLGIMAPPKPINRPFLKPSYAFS
L3MBTL1 block = qHTS Assay for the Inhibitors of L3MBTL1; AID 485360, 2010; 230,000 compounds, 0.66% hits; Lethal(3)malignant brain tumor-like protein 1 (Homo sapiens), Q9Y468; AlphaScreen L3MBTL1–H3K9me1 peptide binding; Potency, µM (series often up to 57.1 µM), inactives show at the highest dose activity, negative = inhibition, most hits filed as inhibitors; also: nearly all actives have a fitted effect of over 60% in size
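Read-out is AlphaScreen signal from streptavidin donor and nickel chelate acceptor beads (10 ug/mL final each) bridging L3MBTL1 (50 nM) and biotinylated K9-monomethylated H3(1-15) peptide (75 nM), after 30 min compound exposure at room temperature.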
TDP1 inh = qHTS Assay for Inhibitors of Tyrosyl-DNA Phosphodiesterase (TDP1); recombinant TDP1, AlphaScreen DNA substrate cleavage; Potency, µM (series often up to 130 µM), inactives show at the highest dose activity change, negative = inhibition, actives largely listed as inhibitors; 350,000 compounds, 0.28% hits; also: nearly all actives have a fitted effect of over 40% in size
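Steps: enzyme plus compound, 15 min RT; add biotin/phosphotyrosine-FITC oligonucleotide (15 nM final), react 5 min; add donor/acceptor beads (10 ug/ml final), 10 min; read AlphaScreen. Tdp1 at 1 nM final.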
DNA dye displace = Counterscreen for APE1 Inhibitors: Fluorescent Dye Displacement Assay; DNA fluorescent dye displacement counterscreen, fluorescence; shares compounds with APE1 inh-1; Potency, µM (highest dose often 28.5 µM), inactives show at the top dose activity change, negative = inhibition, actives largely listed as inhibitors; 480 compounds, 7% hits; AID 2564, 2010;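 also: loss of thiazole orange fluorescence as the dye is displaced from duplex DNA; 0% = ThO with dsDNA and no compound and -100% = ThO without dsDNA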
EndoIV counter = Counterscreen for APE1 Inhibitors: qHTS Assay for Inhibitors of Endonuclease IV; shares compounds with APE1 inh-1; E. coli Endo IV, fluorogenic AP-site DNA cleavage; Potency, µM (doses to about 27.1 µM), for the others: at the highest dose activity change, negative = inhibition, hits mostly inhibitors; 560 compounds, 4% hits;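 also: plate controls were uninhibited enzyme wells for no effect and no enzyme buffer wells for full effect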
APE1 inh-2 = Confirmation qHTS Assay for Inhibitors of the Human Apurinic/apyrimidinic Endonuclease 1 (APE1). shares compounds with APE1 inh-1. purified APE1, fluorogenic abasic-site DNA cleavage. Potency, µM (titrated, usually from 57.1 µM), inactives show top-dose activity change, negative = inhibition, most hits filed as inhibitors. 750 compounds, 44% hits; also: nearly all actives have a fitted effect of over 30% in size
APE1 FP = qHTS FP-Based Assay for Inhibitors of the Human Apurinic/apyrimidinic Endonuclease 1 (APE1). APE1 binding to TAMRA-labelled double-stranded DNA, fluorescence polarization displacement. 480 compounds, 7% hits. shares compounds with APE1 inh-1. Potency, µM (series often up to 28.5 µM), for inactives: top-dose activity, negative = inhibition, hits mostly inhibitors
The depositor's hits bear a star; i = inactive; ? = inconclusive; · = not tested or not shown; [ ] = another dose, or the depositor's remark. Shown is part of a subset that was picked to be rich in hits. Unless noted, calls follow the shape of the dose curve; as a rule, active = well fitted curve in the direction sought with a large enough effect; inconclusive = small, poorly fitted or top-dose-only effect, or another doubt; inactive = no such curve, though single readings can be large; an effect the other way counts as inactive or inconclusive. Unless noted, % is scaled to controls: 0 for no effect and ±100 for the full control effect; potency is read from the fitted curve at half-maximal effect.

SMILES	KDM4E inh	APE1 inh-1	RECQ1 helicase	BLM helicase inh	L3MBTL1 block	TDP1 inh	others
Oc1ccc2[nH]cc(CCCCN3CC=C(c4ccccc4)CC3)c2c1	5%	-2%	-9%	-8%	·	23%[56.1 µM]
CCn1ncc(-c2ccnc3cc(C(=O)O)nn23)c1C	?	-4%	-9%	?	16µM*	0%
Cc1cc(/C=C2\C(=O)NC(=O)N(Cc3ccco3)C2=O)c(C)n1-c1ccc(O)cc1	0%	0%	23%	25µM*	40µM*	5%
C[C@]12CC[C@H]3[C@@H](CCC4=CC(=O)CC[C@@H]43)[C@@H]1CC[C@@H]2OC(=O)CCc1ccccc1	·	-4%	·	·	·	·
O=C=NCCCCN=C=O	·	?	-2%	-3%	·	6%
O=C(O)c1ccc2[nH]cc(CCCCN3CC=C(c4ccccc4)CC3)c2c1	?	?	-10%	-13%	·	·	DNA dye displace=-1%[57.1 µM];EndoIV counter=19%[57.1 µM];APE1 inh-2=?;APE1 FP=15%[57.1 µM]
CN1CC[C@@]2(C)c3cc(O)ccc3N(C)[C@@H]12	6.3µM*	-9%	-4%	-6%	·	6%
CCOC(=O)N(C)C(=O)CSP(=S)(OCC)OCC	·	-7%	-1%	-3%	·	15%
COc1cccc([C@@]2(O)CCCCC2CN(C)C)c1 (stereo not given in full)	·	-6%	-5%	-1%	·	8%
CN1/C(=C\C=C2C(=O)NC(=O)NC2=O)C(C)(C)c2ccccc21	-22%	3%	-14%	2%	·	5%
CC1(C)OC(c2ccccc2)=C/C(=C/C=C2C(=O)NC(=O)NC2=O)O1	-5%	-4%	25µM*	-15%	·	-1%
O=c1[nH]c(=O)n(C2CCCCC2)c(O)c1C1NCCc2ccccc21 (stereo not given)	7%	0%	i	0%	·	5%
CC(C)CON=O	·	2%	-6%	·	·	5%
CC(C)c1ccc(N2C(=O)NC(=O)/C(=C/c3cnc(-c4ccccc4)nc3)C2=O)cc1	8.9µM*	2%	-3%	-1%	-14%	?
Cn1cccc1/C=C1\C(=O)NC(=O)N(Cc2ccco2)C1=O	-20%	14µM*	?	-20%	·	18µM*	DNA dye displace=-4%;EndoIV counter=23%;APE1 inh-2=4.5µM*;APE1 FP=-8%
O=c1[nH]c(=O)n(Cc2ccco2)c(O)c1/C=N/N1CCCCCC1	-7%	0%	4%	-9%	-12%	-6%
C[n+]1c2cc(N)ccc2cc2ccc(N)cc21	?	·	-24%	30%	·	3%[56.1 µM]	EndoIV counter=-112%[57.1 µM];APE1 inh-2=6.3µM*;APE1 FP=i
C=CCBr	·	3%	5%	·	·	13%
C=CC(C)(C)c1c2c(c(O)c3c(=O)c4ccc(O)c(O)c4oc13)C=CC(C)(C)O2	?	3%	-18%	-14%	·	14%
ClC(Cl)(Cl)C(Cl)(Cl)Cl	·	4%	-8%	·	·	13%
ClC(Cl)Br	·	3%	-1%	·	·	2%
CCCCc1ccc(C(=O)O)nc1	10µM*	4%	-5%	-3%	8.9µM*	15%[56.1 µM]
CN1CC[C@@]2(C)c3cc(O)ccc3N(C)C2O1 (stereo not given in full)	·	-5%	-25%	?	·	3%
N=C1/C(=C/c2ccc(OC(=O)c3ccco3)cc2)C(=O)N=C2SC=CN12	14µM*	-1%	i	-12%	2%[11.4 µM]	3%
CN(N=O)c1cc(O)ccc1O	0%	1.4µM*	1.6µM*	·	·	?	EndoIV counter=-10%[57.1 µM];APE1 inh-2=?
SMILES	KDM4E inh	APE1 inh-1	RECQ1 helicase	BLM helicase inh	L3MBTL1 block	TDP1 inh	others
CCOC(=O)C1CCN(/C=C2/C(=O)NC(=O)N(Cc3ccco3)C2=O)CC1	-6%	14µM*	?	29%	14µM*	40µM*	DNA dye displace=5%;EndoIV counter=21%;APE1 inh-2=3.2µM*;APE1 FP=?
Cc1ccc(-n2c(O)c(/C=N/N3CCCCC3c3cccnc3)c(=O)[nH]c2=S)cc1 (stereo not given)	0%	-6%	32µM*	-5%	-11%	5%
CN1C(=O)/C(=C/C=C/c2ccco2)C(=O)NC1=S	?	25µM*	?	57%	·	·	DNA dye displace=-2%;EndoIV counter=34%;APE1 inh-2=14µM*;APE1 FP=17%
Nc1nc(/C(=C/CC(=O)O)C(=O)NC2C(=O)N3C(C(=O)O)=CCSC23)cs1 (stereo not given)	?	·	-7%	-6%	·	25µM*	DNA dye displace=2%[57.1 µM];EndoIV counter=65%[57.1 µM];APE1 inh-2=?;APE1 FP=-1%[57.1 µM]
Cc1cccc(N2C(=O)NC(=O)/C(=C\c3cccn3-c3ccc(Cl)cc3)C2=O)c1	9%	0%	32µM*	-22%	-6%	0%
O=C1NC(=O)N(Cc2ccco2)C(=O)/C1=C/C=C/c1ccco1	25µM*	2.8µM*	10µM*	-3%	·	·	DNA dye displace=10%;EndoIV counter=-6%;APE1 inh-2=5µM*;APE1 FP=?
OCCBr	·	2%	-1%	·	·	5%
CC1(C)Cc2c(sc3nc4n(-c5ccccc5)c(=O)c(CCC(=O)O)nn4c(=O)c23)CO1	32µM*	0%	-6%	-6%	4%	10%

Compound activity (PubChem BioAssay)
